This is part of a sample that, as a whole, favours compounds with a hit. Of some 83,000 tested, about 20% had one in any assay.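 Compound tested at a single concentration for 48 hours in 96-well plates; a percent growth value below 10 was scored as active.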 Unmarked numbers belong to inactive results. Activity calls are given as the source filed them.

Assay in all cases: NCI-60 one-dose screen, 48 h (100 = growth as untreated, 0 = no growth, -100 = all killed)
Details in all cases: 10 µM unless noted

Experiment [1] relates to T-47D breast.
The subject of experiment [2] is BT-549 breast.
The test system of experiment [3] is MDA-MB-435 melanoma.
Experiment [4] deals with MCF7 breast.
The subject of experiment [5] is HCT-116 colon.
For experiment [6], the system named is HCC-2998 colon.
The subject of experiment [7] is KM12 colon.
Experiment [8] deals with SW-620 colon.

Turning to `Cn1c(=O)[nH]c2ccccc2c1=O`, the growth is 95.2% in experiment [1]; 91.3% in experiment [2]; 101% in experiment [3]; 90.2% in experiment [4]; 103% in experiment [5]; 112% in experiment [6]. Further, the growth in experiment [7] was 102%.
Take `CCNc1ccc2ccccc2c1N=Nc1ccc(N=Nc2ccccc2)cc1`: the growth in experiment [1] is 84.7%; in experiment [2] it was 120%; in experiment [8], 99.8%; in experiment [4], 85.2%; in experiment [5], 72%; in experiment [6], 110%. For the same compound, the growth in experiment [7] is 105%.
Take `N#CCCN1C(=O)CCC1C(=O)O` (stereo not drawn): the growth in experiment [1] was 121%; in experiment [2], 107%; in experiment [3] it was 110%; in experiment [8] it was 96.6%; in experiment [5], 97.6%; in experiment [7], 103%.
As for `CC(O)C(F)(F)C(F)(F)C(F)(F)F` (stereo not drawn), the growth was 110% in experiment [1]; 107% in experiment [2]; 101% in experiment [8]; 101% in experiment [4]; 100% in experiment [5]; 111% in experiment [6]. Moreover, the growth in experiment [7] is 114%.
As to `CSCCC(NC(=O)C(Cl)Cl)C(=O)O` (stereo not drawn), the growth in experiment [1] was 82.9%; in experiment [2] it was 102%; in experiment [8], 100%; in experiment [4], 95.3%; in experiment [5], 91.2%; in experiment [6], 98.8%. Further, the growth in experiment [7] was 106%.
With `COCC(N)=O`, the growth is 98.4% in experiment [1]; 93.2% in experiment [2]; 99.7% in experiment [8]; 102% in experiment [4]; 99% in experiment [5]; 110% in experiment [6]. Besides, the growth in experiment [7] is 98.9%.
In the case of `N#C/C(=C\NC(=S)N=Nc1c(O)[nH]c2ccccc12)c1nc2ccccc2s1`, the growth is 71.6% in experiment [1]; 101% in experiment [2]; 108% in experiment [3]; 93% in experiment [8]; 76% in experiment [4]; 102% in experiment [7].
As for `O=C1NCC2CCCC1C2` (stereo not drawn), the growth was 118% in experiment [1]; 98.3% in experiment [2]; 112% in experiment [3]; 120% in experiment [8]; 101% in experiment [5]; 107% in experiment [7].
On to `C=C(c1ccc(N(C)C)cc1)c1ccc(N(C)C)cc1`, for which the growth in experiment [1] is 26.9%; in experiment [2] it was -5.95% (active); in experiment [3] it was -67.6% (active); in experiment [4], 13.5%; in experiment [5], 5.45% (active); in experiment [6] it was 5.58% (active). Further, the growth in experiment [7] is 26.5%.
As to `CCN(CC)c1ccc2nc3ccc(N=Nc4ccc(N(C)C)cc4)cc3[n+](-c3ccccc3)c2c1`, the growth is 0.779% (active) in experiment [1]; -23.3% (active) in experiment [2]; -87.3% (active) in experiment [3]; -82.5% (active) in experiment [8]; -69.7% (active) in experiment [6]; -64.3% (active) in experiment [7].
As for `CCOC(=O)c1c[nH][nH]c1=O`, the growth in experiment [1] is 103%; in experiment [2], 106%; in experiment [8], 104%; in experiment [4] it was 92.4%; in experiment [5], 102%; in experiment [6], 98.5%. The growth in experiment [7] was 111%.
With `CSc1cnc2ccccc2n1`, the growth is 81% in experiment [1]; 94.6% in experiment [2]; 93.9% in experiment [8]; 98.9% in experiment [4]; 99.2% in experiment [5]; 98.5% in experiment [6]. Also, the growth in experiment [7] was 101%.
As to `O=[N+]([O-])c1c(Cl)ncnc1Cl`, the growth was 117% in experiment [1]; 106% in experiment [2]; 95.3% in experiment [8]; 95.2% in experiment [4]; 115% in experiment [5]; 121% in experiment [6]. The growth in experiment [7] is 102%.
Turning to `CC(=O)[C@@]1(O)CC[C@H]2[C@@H]3CC[C@@H]4CC(=O)CC[C@]4(C)[C@H]3[C@@H](O)C[C@@]21C`, the growth is 88.2% in experiment [1]; 102% in experiment [2]; 100% in experiment [8]; 93.6% in experiment [4]; 107% in experiment [5]; 98.4% in experiment [6]. Further, the growth in experiment [7] is 101%.
With `O=C(O)Cc1cccc2ccccc12`, the growth in experiment [1] is 103%; in experiment [2], 107%; in experiment [3], 104%; in experiment [8], 102%; in experiment [5], 106%; in experiment [6], 95.9%. Further, the growth in experiment [7] was 107%.
On to `CC(=O)NC(CCC(=O)c1ccccc1)C(=O)O` (stereo not drawn), for which the growth in experiment [1] is 83.3%; in experiment [2], 76.9%; in experiment [8] it was 100%; in experiment [4], 89.4%; in experiment [5] it was 80.2%; in experiment [6], 108%. For the same compound, the growth in experiment [7] is 103%.
On to `C=CCC(OC(C)=O)c1ccc(OC)c(OC)c1` (stereo not drawn), for which the growth in experiment [1] was 112%; in experiment [2], 116%; in experiment [3] it was 110%; in experiment [8], 98%; in experiment [5], 103%; in experiment [7] it was 99%.
As to `Cc1cc2c(C(C)C)c(O)c(O)c(C=Nc3ccccc3[N+](=O)[O-])c2c(O)c1-c1c(C)cc2c(C(C)C)c(O)c(O)c(C=Nc3ccccc3[N+](=O)[O-])c2c1O`, the growth in experiment [1] was 83.1%; in experiment [2] it was 94%; in experiment [8] it was 96.3%; in experiment [4], 91.2%; in experiment [5], 73.7%; in experiment [6], 79.5%. Moreover, in experiment [7], the growth was 47.7%.
With `Nc1cc(N)ncn1`, the growth in experiment [1] was 112%; in experiment [2], 101%; in experiment [8], 104%; in experiment [4], 99.7%; in experiment [5], 99.1%; in experiment [6], 99.6%. In addition, the growth in experiment [7] is 101%.
Take `Clc1ncnc2nc[nH]c12`: the growth in experiment [1] was 90.7%; in experiment [2], 101%; in experiment [8], 103%; in experiment [4] it was 94.9%; in experiment [5], 102%; in experiment [7], 105%.
With `C=CCN1CCCC1=O`, the growth is 100% in experiment [1]; 101% in experiment [3]; 102% in experiment [8]; 99.6% in experiment [4]; 106% in experiment [5]; 128% in experiment [6]. The growth in experiment [7] is 110%.
With `O=C(CC(CC(=O)c1ccccc1)c1ccccn1)c1ccccc1`, the growth was 97.2% in experiment [1]; 101% in experiment [2]; 101% in experiment [8]; 107% in experiment [4]; 94% in experiment [5]; 97% in experiment [6]. In addition, the growth in experiment [7] was 102%.

These data come from PubChem BioAssay (NCI).
